Measurements taken from PubChem BioAssay.

Assay: inhibitors of PAF-induced NFkB signaling in CF airway cells, dose response, cell-based, uHTS hits, panel, cytotoxicity readout (AID 624344)
Conditions: CF bronchial epithelial cells, PAF-induced NFkB reporter inhibition, with PAF, run 1; at 79 µM (top of the series) unless noted

Structure (SMILES)	inhibition [%]
Cc1ccc(NC(=O)Nc2cccc([N+](=O)[O-])c2)cc1F	102
Cc1cccc(NC(=O)c2nc[nH]c2C(=O)NCCCNC(=O)c2[nH]cnc2C(=O)Nc2cccc(C)c2)c1	97.6
CC(C)C[C@@H](CN1CCC[C@@H]1CN1C(=S)NC[C@@H]1Cc1ccc(O)cc1)N1C[C@H](Cc2ccc(O)cc2)N(CC2CCCCC2)C1=S	105
Cc1cc2cc(CCNC(=O)C(=O)c3c[nH]c4ccccc34)c(=O)[nH]c2cc1C	94.2
Oc1ccc(Nc2ncnc3scc(-c4ccccc4)c23)cc1	56
O=[N+]([O-])c1cccc(/C=N/Nc2cc(N3CCOCC3)ncn2)c1	116
O=C(Nc1ccc(N2CCN(C(=O)c3ccccc3F)CC2)cc1)c1cncc(Br)c1	112
C=C1C(=O)O[C@@H]2[C@H]1CC[C@H](C)[C@]1(O)CCC(=O)[C@@]21C	101
O=C(NCCC1=CCCCC1)c1coc(=O)c(Br)c1	79.7
COc1ccc2[nH]cc(C(=O)CCl)c2c1	96.8
Cc1cc(C)nc(Sc2ncnc(N)c2[N+](=O)[O-])n1	96.2
CCCC1/C(=N/O)CC(c2ccccc2)NC1c1ccccc1 (configuration not stated)	106
O=c1[nH]nc(Sc2ncnc3sccc23)n1CCc1ccccc1	100
Cc1cccc(C)c1NS(=O)(=O)c1ccc(-c2cnc(C3CC3)o2)cc1	112
COc1cccc(-c2ccc3ncnc(NCc4ccc5c(c4)OCO5)c3c2)c1	97.6
N#CC(C#N)=C1SC(=Nc2ccccc2)C(=Nc2ccccc2)N1c1ccccc1	98.5
C=CC[C@]12CC=CC(=O)[C@@]1(O)O[C@H](c1ccc(OC)c(OC)c1)[C@H]2C	110
